We go through 61 sequences from the supplement of paper PMC11417369.

In all, about 25,000 sequences were measured (“ln(normalized median fluorescence intensity)”: median about 9.3, highest 2% from about 10 on). The list comes from a sample in which the highest values are over-represented; it also holds similar and randomly drawn sequences.

This test relates to PF3D7_0420300 AP2 domain 1 (GST-tagged). Kind of test: gcPBM binding intensity (ln(normalized median fluorescence intensity)); higher = stronger DNA binding. Put shortly:
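Using an Agilent 4 × 180k array, primer-extended double-stranded 36-bp intergenic genomic probes and negative controls were exposed for 1 h to GST-fused P. falciparum DNA-binding domains expressed in E. coli. Binding was carried out in 1× PBS with 1% milk, 0.2 mg/ml BSA, 0.5% salmon testes DNA and 0.03% Triton X-100, and protein was detected with Alexa488 anti-GST antibody and a 488 nm scan. Binding intensity is the highest Masliner-normalised natural-log median intensity across replicate spots of either probe orientation.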
Consider “TGGCATATATATAAATGTACTTTCTTTCTATCTGTT [XGTACX_site8483]”, for which the “gcPBM binding intensity (ln)” value was 9.34.
Next, “TATATATATATATAAACACACATAAATATAAATATA [CACACA_site1121]”: 9.6; “AAAAAAAAAGATCACACACACATAAATATAAACAAA [CACACA_site5285]”: 10.2; “TATTAAACTAAATGTAGTACATACACAAAAGAAACC [XGTACX_site606]”: 9.75.
The figure for “ATAATAAAAAAAAATGCACACATATATATATATATA [CACACA_site8766]” is 9.21; for “TTATATATTAAGAAATGTACGAAAAAAAAAATTATA [XGTACX_site3893]” it is 9.2.
The figure for “ACCGTGGGAGGACACACACACACACCCACATATATA [CACACA_site4339]” is 10.2; for “AGCACCCACCAACACACACACACACCCACCCACCGA [CACACA_site368]” it is 10.3.
“GTTCATAAATTAAACACACACACACCGCTGGATACC [CACACA_site5779]”: the “gcPBM binding intensity (ln)” value came to 10.1.
Next, “GTTACACCAACAAACACACACACACCCACCCACAAA [CACACA_site2427]”: 10.2.
The figure for “TTTTCAATTTTTTATGAACACACAAAAAAAAAAAAA [CACACA_site8808]” is 8.77.
Next, “AAAAAAAAGAAAAACACACACATATATATATAGAAT [CACACA_site1006]”: 10.2; “GTTCATAAATTAAACACACACACACCCCTGGATACC [CACACA_site3331]”: 10.2; “TAAAAATATAGGTATACACACATATAAATATAAATA [CACACA_site7785]”: 9.64.
Consider “TTTTGTTATATTCAATATTTATATATTATAAATATA [CACACA_negctrl_site1705]”, for which the “gcPBM binding intensity (ln)” value turned out to be 9.11.
Next, “TATACAATCTATATAACACACATATTTATATAAAAT [CACACA_site1797]”: 9.46; “AGCTCTTGTCATTTTGCACACACACCGGTATAGGTT [CACACA_site5654]”: 10.1; “AAAGACGTTTATAAATGTACATACACTTTAAAAGTT [XGTACX_site8753]”: 9.08.
Next, “GAAATATAATTTATTACACACATTTTAAAAAAATTC [CACACA_site1087]”: 9.26.
Next, “TATATATTTCATAATACACACGAAAAAAAAAAAAAA [CACACA_site8972]”: 9.31; “TTTTATGATAATTTTGCACACACTTAGGAAAAATTA [CACACA_site1556]”: 9.31; “CATATCATTGATTATAGTACACATACCATTTTTTAT [XGTACX_site6572]”: 9.45.
Consider “ATTTAACATATAAAATGTACATATATATATATATTT [XGTACX_site2525]”, for which the “gcPBM binding intensity (ln)” value is 9.25.
The figure for “AATAGAGTTGAATGCACACATACAAATTTTTAGTTT [CACACA_site3564]” is 9.33; for AAAAATTATAGAAAAGTGCAATACATGTTACACCAT it is 9.28.
Next, “CATAAATACAAATATACACACATATTTATATTTATA [CACACA_site7277]”: 9.54.
The figure for “ATCTTATATGATCACACACACACGCACAAAACAGAA [CACACA_site4913]” is 10.1; for “AAAAATAAATAAGACACACACAAAAAAAAAAAAAAA [CACACA_site1432]” it is 9.54.
For “AAGATAAAATAATAAAGTACACATATAAATTGAAAA [XGTACX_site2113]”, the “gcPBM binding intensity (ln)” value stood at 9.42.
The figure for “CTTATTATTATATGGGTGCTCATATTTTTCTTTTTT [GTGCAC_site9723]” is 9.4.
Next, “AAGAAAAACTAAAGAGTTCTGTTCATATCTCTTTGG [TGCATGCA_negctrl_site549]”: 8.99.
The figure for “GACATTGATACCAGTAGTACCTATAGATGTTTGTTT [XGTACX_site5736]” is 9.55; for “CAAAAAATTCAACACACACACACACCGATAAATAAA [CACACA_site8330]” it is 10.2.
Regarding “ATAAATGACAGACACACACACAAAAAAAAAAAACAA [CACACA_site2626]”, the “gcPBM binding intensity (ln)” value worked out at 10.2.
Next, “AAGAGAAATGGGCACACACACACATATTATATATAT [CACACA_site1531]”: 10.1; “AATAAAGCAATAAATACACACATATTTATATTTATA [CACACA_site7390]”: 9.56.
The figure for “AAAAAAAATAGACACACACACATACACATAAATATA [CACACA_site7742]” is 10.1.
Next, “ATCAAGCACGAACACACACACACACGCACGCCCACA [CACACA_site6308]”: 10.2; “AAAAAAAAAAATTACACACATACATATAATAATAAT [CACACA_site2193]”: 9.85; “TGTATAATAAGGAAGAGTACAAGTAAATACACACAT [XGTACX_site2084]”: 9.87.
For “TAAATATATATATACACACACATACACAAAAAAAAA [CACACA_site3580]”, the “gcPBM binding intensity (ln)” value is 10.1.
The figure for “AATGGAAAAATAGGCACACACACATATATACATATA [CACACA_site1298]” is 10.2; for “CAATATAAAAAACACACACACAAACATATATTTATA [CACACA_site3703]” it is 10.1; for “GTACCTATTTCATACACACACACACGCAAACAAACA [CACACA_site6590]” it is 10.3.
Next, “CAAAAAATGAAACACACACACACACCCATAAATAAA [CACACA_site1231]”: 10.1; “TTTTTTTTTTTTTTTTGTACATATATATAAAAAATA [XGTACX_site2772]”: 8.49.
Next, “AAATATATATATAGTACATGCAGTAGATAATTTAAT [TGCATGCA_site299]”: 9.51.
On to “TCGGGAGGGGGGAAGCGTACATATATAAAATTATTA [XGTACX_site4683]”, for which the “gcPBM binding intensity (ln)” value was 10.2.
Next, “AATATAAACACAAACACACACATATATATATATATA [CACACA_site4307]”: 9.68; “TAATATGAAATGTGTACACACGCACCCACAAAAAAA [CACACA_site8949]”: 9.74; “AACACCCATGGACACACACACATATATATATATATA [CACACA_site5809]”: 9.92.
Take “CAAATACATGGACACACACACATATACAGATATATA [CACACA_site5854]”: the “gcPBM binding intensity (ln)” value was 10.
The figure for “AAAAAAAAATTGTGTACACATAATTATATCATATGT [CACACA_site4500]” is 9.3.
The figure for “CATACCTATAGACACACACACACACGCACGCACAAA [CACACA_site6374]” is 10.2; for “CGCATACACCAACACACACACACATATATATATATA [CACACA_site635]” it is 10.2; for “TATATATACATATACACACACACACCGATATATATA [CACACA_site8706]” it is 10.2.
The figure for “TAAAAAAGTTATATTACACACTTTATTGGTTAACTT [CACACA_site653]” is 9.35; for “ATAAATATATATTTACGTACATATTATATATATATA [XGTACX_site6172]” it is 9.27; for “CATACATATATTATTGCACACATATAAAATACCCCC [CACACA_site9292]” it is 10.3.
Take “ATTATAAGAAGGGGGGGTACATAAATATAAATGTAT [XGTACX_site5624]”: the “gcPBM binding intensity (ln)” value came out at 10.3.
Next, “ATCCTACTATGTTATACACACAATTACTTTTTTCTC [CACACA_site3712]”: 9.86.
